Source: the supplement of paper PMC7724964

T1: TERF1 58-268 TRF (domain begin residue: 58, domain end residue: 268), P54274
T1 chain: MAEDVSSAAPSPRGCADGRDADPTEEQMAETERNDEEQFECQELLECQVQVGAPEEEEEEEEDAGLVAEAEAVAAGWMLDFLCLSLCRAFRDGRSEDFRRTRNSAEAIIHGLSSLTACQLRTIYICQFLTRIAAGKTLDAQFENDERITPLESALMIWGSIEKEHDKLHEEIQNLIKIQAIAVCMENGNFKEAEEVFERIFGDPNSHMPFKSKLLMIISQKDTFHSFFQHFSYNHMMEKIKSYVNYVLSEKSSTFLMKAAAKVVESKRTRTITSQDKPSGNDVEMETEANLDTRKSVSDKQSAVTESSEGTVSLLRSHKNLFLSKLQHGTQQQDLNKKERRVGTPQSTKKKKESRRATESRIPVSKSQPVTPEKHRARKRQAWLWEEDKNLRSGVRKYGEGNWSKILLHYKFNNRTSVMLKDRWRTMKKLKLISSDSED

T2: TOM1L2 1-153 VHS (domain begin residue: 1, domain end residue: 153), Q6ZVM7
T2 chain: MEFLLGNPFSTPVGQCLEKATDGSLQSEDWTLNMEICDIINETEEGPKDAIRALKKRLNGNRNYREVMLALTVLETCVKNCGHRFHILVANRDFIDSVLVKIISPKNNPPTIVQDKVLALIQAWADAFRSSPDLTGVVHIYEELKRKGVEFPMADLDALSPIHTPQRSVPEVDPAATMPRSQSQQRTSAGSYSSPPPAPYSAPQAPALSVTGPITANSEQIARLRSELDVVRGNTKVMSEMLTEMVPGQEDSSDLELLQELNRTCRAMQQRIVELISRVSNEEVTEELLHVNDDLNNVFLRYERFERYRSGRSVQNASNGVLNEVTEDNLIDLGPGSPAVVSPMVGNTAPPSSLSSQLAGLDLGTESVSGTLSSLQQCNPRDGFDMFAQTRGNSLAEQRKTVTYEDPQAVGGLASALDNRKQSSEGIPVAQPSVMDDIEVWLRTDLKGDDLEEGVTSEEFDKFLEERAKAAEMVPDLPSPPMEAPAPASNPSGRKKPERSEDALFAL

T3: TDRD1 261-449 TUDOR (domain begin residue: 261, domain end residue: 449), Q9BXT4
T3 chain: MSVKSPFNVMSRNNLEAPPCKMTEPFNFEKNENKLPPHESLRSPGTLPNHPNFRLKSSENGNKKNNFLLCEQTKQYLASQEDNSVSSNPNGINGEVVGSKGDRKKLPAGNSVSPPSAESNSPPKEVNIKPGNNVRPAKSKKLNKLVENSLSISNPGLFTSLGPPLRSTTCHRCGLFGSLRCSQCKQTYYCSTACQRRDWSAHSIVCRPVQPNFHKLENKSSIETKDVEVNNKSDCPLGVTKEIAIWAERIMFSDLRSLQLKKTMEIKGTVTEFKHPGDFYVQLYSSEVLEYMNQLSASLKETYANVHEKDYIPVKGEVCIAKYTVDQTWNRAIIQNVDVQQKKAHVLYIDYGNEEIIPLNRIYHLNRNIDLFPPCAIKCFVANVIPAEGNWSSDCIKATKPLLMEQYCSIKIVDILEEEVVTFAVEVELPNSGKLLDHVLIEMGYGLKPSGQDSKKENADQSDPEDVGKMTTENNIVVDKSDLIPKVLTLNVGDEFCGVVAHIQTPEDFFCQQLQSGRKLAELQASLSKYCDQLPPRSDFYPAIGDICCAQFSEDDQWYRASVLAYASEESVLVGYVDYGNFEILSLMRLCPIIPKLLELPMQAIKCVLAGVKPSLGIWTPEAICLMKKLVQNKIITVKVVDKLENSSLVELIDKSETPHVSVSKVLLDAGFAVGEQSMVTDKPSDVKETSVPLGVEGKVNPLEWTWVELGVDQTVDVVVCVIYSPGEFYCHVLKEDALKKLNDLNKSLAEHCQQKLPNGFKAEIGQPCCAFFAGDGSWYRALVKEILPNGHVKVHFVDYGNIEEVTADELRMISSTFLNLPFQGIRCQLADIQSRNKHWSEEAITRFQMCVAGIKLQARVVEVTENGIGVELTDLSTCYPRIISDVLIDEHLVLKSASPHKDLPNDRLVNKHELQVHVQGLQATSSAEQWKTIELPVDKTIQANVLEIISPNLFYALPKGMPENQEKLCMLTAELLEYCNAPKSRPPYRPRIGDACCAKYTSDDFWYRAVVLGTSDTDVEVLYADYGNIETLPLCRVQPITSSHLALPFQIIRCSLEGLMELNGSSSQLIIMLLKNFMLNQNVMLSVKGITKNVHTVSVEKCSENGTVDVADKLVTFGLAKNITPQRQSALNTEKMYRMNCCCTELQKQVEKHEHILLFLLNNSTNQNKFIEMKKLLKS

T4: TOM1L1 1-150 VHS (domain begin residue: 1, domain end residue: 150), O75674
T4 chain: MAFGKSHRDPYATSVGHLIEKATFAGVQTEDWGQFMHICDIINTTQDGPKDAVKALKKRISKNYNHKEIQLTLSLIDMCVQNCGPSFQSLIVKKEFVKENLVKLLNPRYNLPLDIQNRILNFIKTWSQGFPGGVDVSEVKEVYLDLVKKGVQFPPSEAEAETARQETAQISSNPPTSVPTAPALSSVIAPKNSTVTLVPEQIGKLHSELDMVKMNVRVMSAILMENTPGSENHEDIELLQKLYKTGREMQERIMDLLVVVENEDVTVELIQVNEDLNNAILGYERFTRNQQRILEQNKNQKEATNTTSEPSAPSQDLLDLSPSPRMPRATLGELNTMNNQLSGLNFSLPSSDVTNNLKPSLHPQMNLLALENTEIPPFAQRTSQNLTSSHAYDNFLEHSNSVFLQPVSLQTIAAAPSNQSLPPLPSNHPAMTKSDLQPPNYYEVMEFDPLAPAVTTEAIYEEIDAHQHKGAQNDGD

T5: TRIM10 292-481 SPRY (domain begin residue: 292, domain end residue: 481), Q9UDY6
T5 chain: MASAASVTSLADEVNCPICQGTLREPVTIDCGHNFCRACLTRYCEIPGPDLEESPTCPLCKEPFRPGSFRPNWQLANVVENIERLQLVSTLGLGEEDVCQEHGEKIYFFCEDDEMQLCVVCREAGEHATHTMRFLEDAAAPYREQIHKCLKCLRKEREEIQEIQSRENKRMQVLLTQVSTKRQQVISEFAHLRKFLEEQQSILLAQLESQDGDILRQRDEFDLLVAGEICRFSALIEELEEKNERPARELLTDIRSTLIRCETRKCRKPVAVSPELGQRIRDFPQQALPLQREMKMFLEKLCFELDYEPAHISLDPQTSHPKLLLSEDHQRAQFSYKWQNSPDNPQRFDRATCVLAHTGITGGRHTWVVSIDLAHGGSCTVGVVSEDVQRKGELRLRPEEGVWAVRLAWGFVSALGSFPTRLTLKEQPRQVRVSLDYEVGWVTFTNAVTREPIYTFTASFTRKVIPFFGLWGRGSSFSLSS

T6: TCEA2 231-299 TFIIS_C (domain begin residue: 231, domain end residue: 299), Q15560
T6 chain: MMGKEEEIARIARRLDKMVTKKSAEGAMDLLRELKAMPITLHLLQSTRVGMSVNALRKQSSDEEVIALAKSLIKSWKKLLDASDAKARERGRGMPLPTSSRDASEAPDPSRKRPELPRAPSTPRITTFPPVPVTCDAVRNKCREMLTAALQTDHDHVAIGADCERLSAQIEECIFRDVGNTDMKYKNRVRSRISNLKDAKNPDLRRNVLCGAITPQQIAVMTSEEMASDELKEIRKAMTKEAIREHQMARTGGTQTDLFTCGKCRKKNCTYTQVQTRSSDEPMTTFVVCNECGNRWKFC

T7: STAM 1-143 VHS (domain begin residue: 1, domain end residue: 143), Q92783
T7 chain: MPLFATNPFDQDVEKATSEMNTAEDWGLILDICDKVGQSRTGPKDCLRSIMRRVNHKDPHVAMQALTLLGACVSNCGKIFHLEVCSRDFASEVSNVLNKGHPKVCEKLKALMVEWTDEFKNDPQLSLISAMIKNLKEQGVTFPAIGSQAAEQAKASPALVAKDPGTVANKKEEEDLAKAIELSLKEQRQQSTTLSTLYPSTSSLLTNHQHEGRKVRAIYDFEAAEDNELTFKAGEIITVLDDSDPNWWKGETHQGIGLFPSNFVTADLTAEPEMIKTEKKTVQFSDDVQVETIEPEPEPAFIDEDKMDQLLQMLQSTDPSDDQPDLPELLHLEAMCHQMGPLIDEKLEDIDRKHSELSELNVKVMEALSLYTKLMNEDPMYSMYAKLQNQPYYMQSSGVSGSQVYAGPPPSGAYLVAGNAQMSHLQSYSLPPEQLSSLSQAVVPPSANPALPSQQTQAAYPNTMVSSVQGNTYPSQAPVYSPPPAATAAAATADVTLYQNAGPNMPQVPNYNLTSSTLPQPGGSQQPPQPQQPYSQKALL

T8: TDRKH 290-430 TUDOR+SNase (domain begin residue: 290, domain end residue: 430), Q9Y2W6
T8 chain: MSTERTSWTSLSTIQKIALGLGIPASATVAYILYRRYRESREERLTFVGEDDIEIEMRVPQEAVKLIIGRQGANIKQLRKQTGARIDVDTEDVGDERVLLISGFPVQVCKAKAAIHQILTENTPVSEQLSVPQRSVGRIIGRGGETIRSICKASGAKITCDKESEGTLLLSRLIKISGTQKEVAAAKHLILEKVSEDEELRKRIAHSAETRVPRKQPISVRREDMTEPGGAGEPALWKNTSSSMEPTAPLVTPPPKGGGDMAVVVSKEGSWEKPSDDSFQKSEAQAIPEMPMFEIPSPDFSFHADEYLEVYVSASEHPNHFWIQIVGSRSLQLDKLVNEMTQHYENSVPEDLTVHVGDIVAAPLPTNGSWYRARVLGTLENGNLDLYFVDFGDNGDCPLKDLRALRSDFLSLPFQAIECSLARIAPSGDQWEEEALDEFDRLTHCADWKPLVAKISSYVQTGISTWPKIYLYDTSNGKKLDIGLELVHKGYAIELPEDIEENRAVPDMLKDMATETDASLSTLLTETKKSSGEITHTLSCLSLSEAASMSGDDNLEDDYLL


Biological target: T1, TERF1 58-268 TRF (domain begin residue: …
Assay: phage ELISA signal ratio (GST-PRM binding over GST background); higher = stronger binding of peptide-phage to the PRM
Procedure, shortened: (§1)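 Each value is the phage ELISA signal on the glutathione S-transferase (GST)-domain fusion divided by the signal on GST alone. Human peptide recognition domains were expressed in 96-well plates, fused to the C-terminus of GST, and selected against an M13 phage library carrying randomized, cysteine-free, glycine-flanked hexadecapeptides on the gene-8 major coat protein. After five selection rounds, approximately 48 individual clones from rounds 4 and 5 were tested by phage ELISA, and positive clones were sequenced.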
With MLFDDEAMYNWQWHLM the “phage ELISA signal ratio” value was 12.2. For EHSFLFEDWMWEGKDH, the “phage ELISA signal ratio” value was 5.48. LGHTTAEMIDYMELQW was tested, and the “phage ELISA signal ratio” value was 15.3.

Biological target: T2, TOM1L2 1-153 VHS (domain begin residue: …
Assay: as above
Procedure, shortened: as §1
In the case of AFENNQQAILQYMMDV, the “phage ELISA signal ratio” value is reported as 22.7. With LPPHWFDEMYSITAMY the “phage ELISA signal ratio” value was 7.51. For TEMWTPAQQALWAYIT, the “phage ELISA signal ratio” value was 8.79.

Biological target: T3, TDRD1 261-449 TUDOR (domain begin …
Assay: as above
Procedure, shortened: as §1
With MPLHEWEAGWPWEVVG the “phage ELISA signal ratio” value was 7.35. WNQWQEWTTDHGVLLE was tested, and the “phage ELISA signal ratio” value was 7.12. With EMHWMDIWDSLLPESK the “phage ELISA signal ratio” value was 7.87.

Biological target: T4, TOM1L1 1-150 VHS (domain begin residue: …
Assay: as above
Procedure, shortened: as §1
For YQMSWMPSEIWWLNYV, the “phage ELISA signal ratio” value was 9.38. In the case of IEWEWLDSKEWWPKEF, the “phage ELISA signal ratio” value is reported as 32.5. For VSEGQWRPSYLWWTDD, the “phage ELISA signal ratio” value was 4.64. With ETDKWVPSYLWWANYS the “phage ELISA signal ratio” value was 16.8. DFTWLHSEKWWPEEWG was tested, and the “phage ELISA signal ratio” value was 14.3. QHDWAPSYLWWDEWTM was tested, and the “phage ELISA signal ratio” value was 20.5. In the case of NNNWWMQWHVEEHEME, the “phage ELISA signal ratio” value is reported as 4.26.

Biological target: T5, TRIM10 292-481 SPRY (domain begin …
Assay: as above
Procedure, shortened: as §1
For WEDGWLIPNAQDFQGM, the “phage ELISA signal ratio” value was 3.64.

What follows are binders tested against TLN2 312-417 IRS (domain begin residue: 312, domain end residue: 417), Q9Y4G6 in the same assay as above.
Chain of TLN2 312-417 IRS (domain begin residue: 312, domain end residue: 417), Q9Y4G6 (Q9Y4G6 whole entry): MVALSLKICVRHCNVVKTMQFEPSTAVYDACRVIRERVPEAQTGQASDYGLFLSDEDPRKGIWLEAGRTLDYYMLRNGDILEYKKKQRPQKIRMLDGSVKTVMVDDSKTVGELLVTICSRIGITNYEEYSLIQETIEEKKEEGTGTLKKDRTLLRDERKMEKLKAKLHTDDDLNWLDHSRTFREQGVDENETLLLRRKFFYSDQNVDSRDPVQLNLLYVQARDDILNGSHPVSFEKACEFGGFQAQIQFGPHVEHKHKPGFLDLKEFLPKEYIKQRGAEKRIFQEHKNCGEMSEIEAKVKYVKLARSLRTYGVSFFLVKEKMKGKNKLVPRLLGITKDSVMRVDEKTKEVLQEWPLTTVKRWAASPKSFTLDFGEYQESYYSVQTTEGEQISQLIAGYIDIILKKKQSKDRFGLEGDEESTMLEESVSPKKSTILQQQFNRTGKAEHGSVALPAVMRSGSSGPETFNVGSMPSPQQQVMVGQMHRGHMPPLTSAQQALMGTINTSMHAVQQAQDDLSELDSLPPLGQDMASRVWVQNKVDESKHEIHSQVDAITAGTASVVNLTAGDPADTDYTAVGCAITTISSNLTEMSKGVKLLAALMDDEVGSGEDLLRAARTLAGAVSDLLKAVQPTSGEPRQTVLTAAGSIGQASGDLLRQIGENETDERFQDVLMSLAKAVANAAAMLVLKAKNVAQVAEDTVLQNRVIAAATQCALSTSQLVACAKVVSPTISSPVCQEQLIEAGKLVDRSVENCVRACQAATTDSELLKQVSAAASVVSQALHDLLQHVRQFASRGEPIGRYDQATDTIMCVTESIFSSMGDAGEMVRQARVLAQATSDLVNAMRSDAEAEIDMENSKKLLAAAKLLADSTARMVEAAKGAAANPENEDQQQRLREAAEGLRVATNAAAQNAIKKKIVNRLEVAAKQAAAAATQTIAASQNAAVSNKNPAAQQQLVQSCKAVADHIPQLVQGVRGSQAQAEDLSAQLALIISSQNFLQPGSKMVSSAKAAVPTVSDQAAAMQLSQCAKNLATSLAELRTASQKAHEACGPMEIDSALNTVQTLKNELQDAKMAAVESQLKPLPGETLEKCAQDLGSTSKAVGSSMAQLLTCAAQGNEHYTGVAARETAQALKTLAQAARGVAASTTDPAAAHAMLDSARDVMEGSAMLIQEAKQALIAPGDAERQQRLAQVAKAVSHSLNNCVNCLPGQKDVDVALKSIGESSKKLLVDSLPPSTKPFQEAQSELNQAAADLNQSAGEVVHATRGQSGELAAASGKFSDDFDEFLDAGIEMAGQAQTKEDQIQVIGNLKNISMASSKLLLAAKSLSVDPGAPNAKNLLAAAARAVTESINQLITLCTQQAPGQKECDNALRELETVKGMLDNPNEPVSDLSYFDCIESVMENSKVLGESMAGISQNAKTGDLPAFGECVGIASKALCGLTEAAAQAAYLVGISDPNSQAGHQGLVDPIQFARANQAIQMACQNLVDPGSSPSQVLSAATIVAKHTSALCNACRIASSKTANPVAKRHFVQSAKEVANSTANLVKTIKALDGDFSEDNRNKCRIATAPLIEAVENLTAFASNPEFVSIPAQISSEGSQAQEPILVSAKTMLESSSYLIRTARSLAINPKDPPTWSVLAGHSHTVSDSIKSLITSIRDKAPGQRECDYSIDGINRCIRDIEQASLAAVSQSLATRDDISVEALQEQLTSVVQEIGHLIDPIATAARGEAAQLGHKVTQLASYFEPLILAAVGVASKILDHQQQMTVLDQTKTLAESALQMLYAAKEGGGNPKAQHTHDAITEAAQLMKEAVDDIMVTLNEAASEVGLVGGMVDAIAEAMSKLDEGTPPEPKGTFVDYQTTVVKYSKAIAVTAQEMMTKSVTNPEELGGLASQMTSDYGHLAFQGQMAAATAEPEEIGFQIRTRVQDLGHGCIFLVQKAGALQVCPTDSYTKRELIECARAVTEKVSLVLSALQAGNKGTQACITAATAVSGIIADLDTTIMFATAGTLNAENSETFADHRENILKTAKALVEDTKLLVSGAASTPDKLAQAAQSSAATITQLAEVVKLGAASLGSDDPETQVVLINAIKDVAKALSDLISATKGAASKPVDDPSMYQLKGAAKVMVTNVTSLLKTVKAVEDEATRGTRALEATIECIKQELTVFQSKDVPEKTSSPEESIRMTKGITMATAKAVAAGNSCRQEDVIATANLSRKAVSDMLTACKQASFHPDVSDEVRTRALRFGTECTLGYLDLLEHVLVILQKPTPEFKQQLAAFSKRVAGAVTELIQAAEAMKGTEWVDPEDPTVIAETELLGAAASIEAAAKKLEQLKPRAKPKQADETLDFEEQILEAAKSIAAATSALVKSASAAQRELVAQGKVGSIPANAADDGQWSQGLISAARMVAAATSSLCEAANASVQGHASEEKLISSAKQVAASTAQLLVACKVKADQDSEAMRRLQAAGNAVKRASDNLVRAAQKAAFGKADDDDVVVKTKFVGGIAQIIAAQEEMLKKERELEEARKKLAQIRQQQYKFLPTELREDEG
Procedure, shortened: as §1
For MEWVEVYTKTDYAFPP, the “phage ELISA signal ratio” value was 17.8. With WDLNAQVEHMWQYGIA the “phage ELISA signal ratio” value was 15.9. With NENGSYEEHLAWTWGF the “phage ELISA signal ratio” value was 17.6. QNNFIQLQEWHWLEGW was tested, and the “phage ELISA signal ratio” value was 11.2.

Biological target: T6, TCEA2 231-299 TFIIS_C (domain begin …
Assay: as above
Procedure, shortened: as §1
In the case of WAWEDMWFMEQLESTE, the “phage ELISA signal ratio” value is reported as 3.89. For EQWTWEPMWEWMTITD, the “phage ELISA signal ratio” value was 5.86.

Biological target: T7, STAM 1-143 VHS (domain begin residue: …
Assay: as above
Procedure, shortened: as §1
In the case of QERNHHDPHALWESLF, the “phage ELISA signal ratio” value is reported as 20.8.

These binders were tested against TOM1 1-153 VHS (domain begin residue: 1, domain end residue: 153), O60784 in the same assay as above.
Chain of TOM1 1-153 VHS (domain begin residue: 1, domain end residue: 153), O60784 (O60784 whole entry): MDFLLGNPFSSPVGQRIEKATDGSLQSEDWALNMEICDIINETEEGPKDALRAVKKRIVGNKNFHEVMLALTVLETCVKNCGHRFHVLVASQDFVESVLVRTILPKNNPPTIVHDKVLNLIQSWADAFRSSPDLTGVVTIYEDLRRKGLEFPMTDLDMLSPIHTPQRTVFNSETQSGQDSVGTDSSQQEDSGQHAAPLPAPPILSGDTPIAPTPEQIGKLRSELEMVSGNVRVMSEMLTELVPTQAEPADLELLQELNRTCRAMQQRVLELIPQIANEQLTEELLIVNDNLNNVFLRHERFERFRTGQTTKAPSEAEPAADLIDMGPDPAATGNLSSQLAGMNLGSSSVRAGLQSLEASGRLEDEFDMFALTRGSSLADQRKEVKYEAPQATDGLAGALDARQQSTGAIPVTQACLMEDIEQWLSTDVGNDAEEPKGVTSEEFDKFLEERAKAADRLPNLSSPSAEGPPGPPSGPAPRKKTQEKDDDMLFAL
Procedure, shortened: as §1
For NSWWLDYEERATLHGD, the “phage ELISA signal ratio” value was 9.5. For PWWLEYEMPITRESPV, the “phage ELISA signal ratio” value was 4.45.

Each binder was assayed against SUB1 58-127 PC4 (domain begin residue: 58, domain end residue: 127), P53999 in the same assay as above.
Procedure, shortened: as §1
In the case of DEEEWWWQFQSHQLPE, the “phage ELISA signal ratio” value is reported as 8.77.

What follows are binders tested against TLN1 309-401 IRS (domain begin residue: 309, domain end residue: 401), Q9Y490 in the same assay as above.
Procedure, shortened: as §1
In the case of EFTMNWQYPTQYNFIQ, the “phage ELISA signal ratio” value is reported as 15.3.

Biological target: T8, TDRKH 290-430 TUDOR+SNase (domain begin …
Assay: as above
Procedure, shortened: as §1
With HEQNRMDVRNDGRTGF the “phage ELISA signal ratio” value was 8.
